Laboratory results: PubChem BioAssay AID652042 (Broad Institute, 2013)
Among all 1,100 compounds or so, about 350 (32%) were called active. These entries were drawn from the full list. Entries with a potency or affinity are not part of this list. A number with no mark means an inactive call. How the calls were made is not given here.

Assay: CEM21 lymphoblast cell cytotoxicity, dose response, cytotoxicity control for viral fusion inhibitor project, CellTiter-Glo luminescence, cherry-picked (AID 652042)
Conditions: CEM21 cells viability, CellTiter-Glo ATP luminescence, 24 h; series mostly up to 35 µM; activity change, negative = cytotoxicity: at the top concentration

Structure (SMILES) | activity change, negative = cytotoxicity [%]
COc1ccc(CN(C)C[C@@H]2Oc3ccc(NC(=O)Nc4ccc(OC)cc4)cc3C(=O)N([C@H](C)CO)C[C@@H]2C)cc1 | -7.84
CC(C)NC(=O)Nc1ccc2c(c1)CC(=O)N([C@H](C)CO)C[C@H](C)[C@H](CN(C)S(=O)(=O)c1cccs1)O2 | 1.85
C[C@H](CO)N1C[C@H](C)[C@H](CN(C)CC2CC2)Oc2ccc(NC(=O)Nc3ccc4c(c3)OCO4)cc2CC1=O | -1.32
C[C@H](CO)N1C[C@H](C)[C@H](CN(C)S(=O)(=O)c2ccc(Cl)cc2)Oc2ccc(NC(=O)Nc3ccc4c(c3)OCO4)cc2C1=O | -8.62
COc1ccc(S(=O)(=O)Nc2ccc3c(c2)CC(=O)N([C@H](C)CO)C[C@H](C)[C@H](CN(C)S(=O)(=O)c2ccc(F)cc2)O3)cc1 | -0.109
C[C@H](CO)N1C[C@H](C)[C@H](CN(C)S(=O)(=O)c2ccccc2)Oc2ccc(NC(=O)Nc3ccccc3)cc2CC1=O | -19.4
C[C@H]1CN([C@@H](C)CO)C(=O)c2cc(NC(=O)Nc3ccc4c(c3)OCO4)ccc2O[C@H]1CN(C)S(=O)(=O)c1ccc(F)cc1 | -0.195
COc1ccc(NC(=O)Nc2ccc3c(c2)CC(=O)N([C@@H](C)CO)C[C@H](C)[C@H](CN(C)S(=O)(=O)c2cccs2)O3)cc1 | -13.2
COc1ccc(Cl)cc1CC1(C)C(=O)Nc2ccc(S(=O)(=O)NC3CCCCC3)cc21 (configuration not stated) | -10.2
O=C(c1ccccc1)N1CCC(c2nc(-c3ccc(S(=O)(=O)NCC4CCCO4)cc3)no2)CC1 (configuration not stated) | -19.1
CC1CCN(C(=O)c2ncn3c2C(=O)N[C@H](C)C3)CC1 | -0.958
Cc1nc2ncnn2c(N2CCCC(C(=O)Nc3ccc4c(c3)CCC4)C2)c1C (configuration not stated) | -9.92
O=C(Nc1ccc2c(c1)CCC2)C1CCN(c2c3c(nc4ncnn24)CCC3)CC1 | -17.5
Oc1ccc(CNc2ccccc2F)c2cccnc12 | -29.9
N#C/C(=N\Nc1ccc(Cl)cc1)C(=O)c1ccccc1 | -32.3
NC(=S)c1ccc(OCCCc2ccccc2)cc1 | -14.8
O=C1c2cccc(OCc3ccc(F)cc3)c2CCN1Cc1ccccc1 | -13.1
C[C@@]12C(=O)N(CCc3c[nH]c4ccccc34)CC(=O)N1[C@H]1c3ccccc3OC[C@@H]1[C@@H]2c1ccccc1 | -17.1
C[C@@]12C(=O)N(CC3CCCO3)CC(=O)N1[C@H]1c3cc(Cl)ccc3OC[C@@H]1[C@@H]2c1ccccc1 (some centres not stated) | -8.94
COC(=O)CCn1nnc(-c2ccc(C(C)C)cc2)n1 | 6.71
COCC(=O)Nc1ccc2c(c1)C(=O)N(C)[C@H]1CC[C@H](CC(=O)NC3CCCC3)O[C@H]1CO2 | -2.95
CC1=CC(C)(C)N(C(=O)c2ccccc2)c2ccc(C)cc21 | -13.1
